Screening data (PubChem)
Only some compounds are listed: those with a hit (about 7.2% of all), similar ones and a draw of the others.
Bfl-1 A1 inh: inhibitors of the anti-apoptotic protein A1, read as caspase activation. MEF A1-2A-BIM cells, Caspase-Glo 3/7 luminescence, 3 h; percent of clofoctol response, vehicle zero. caspase activation, % (concentration not given with the values). 0.066% of 330,000 active;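 active = over half of replicate activation scores above 10%, or exactly half above 10 with the replicate mean above 10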
Efflux pump mplx: blocks antifungal efflux pumps in multiplex yeast assay. S. cerevisiae Candida pump triplex, Nile Red efflux. inhibition, % at 10 µM. 0.44% of 330,000 active. AID 485275;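 active = plate passing quality check with inhibition over a set limit, or well fluorescence over plate mean plus 4 SD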;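 also: Nile Red retained in pooled yeast measured as flow cytometry median fluorescence; 0% = buffer negative control and 100% = Enniatin B positive control; higher means more Nile Red kept so more efflux inhibition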
Mot1-301 SUMO: inhibitors of SUMOylation pathway: yeast Mot1-301 growth rescue; S. cerevisiae Mot1-301 growth rescue, ATP luminescence, 38.5C; percent above DMSO median, 100 means doubled; growth rescue, % at 18.8 µM; 1% of 320,000 active;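 active = every valid replicate shows activation above 250% relative to neutral control wells; inactive = the rest, any valid replicate at or below 250%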;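 also: OY570 slx delta 5 strain wells were the positive control but not used for scaling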
AHR activator: activators of human aryl hydrocarbon receptor; 2.5% of 320,000 active; activation, % at 5 µM; P35869; AHR-responsive luciferase reporter cells, luminescence; in the data active = activation above about 47%;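 also: 0% = vehicle wells and 100% = reference agonist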
VLA-4 inh: inhibition in a human VLA-4 binding assay; inhibition, % (about 7 µM as worked out from the volumes in the protocol); 0.2% of 330,000 active; AID 2557; VLA-4 expressing cells, ligand binding flow cytometry; P13612; in the data active = inhibition above about 50%
ALR H2O2 inh: human ALR oxidase inhibition via reduced H2O2; P55789; purified ALR, DTT oxidation, H2O2 HRP-luminol luminescence; inhibition, % (no concentration beside the values); 3.8% of 290,000 active;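 active = mean replicate inhibition above about 79%, with every replicate also reaching it, limit read from the data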
Target sequence (P55789 whole entry, looked up): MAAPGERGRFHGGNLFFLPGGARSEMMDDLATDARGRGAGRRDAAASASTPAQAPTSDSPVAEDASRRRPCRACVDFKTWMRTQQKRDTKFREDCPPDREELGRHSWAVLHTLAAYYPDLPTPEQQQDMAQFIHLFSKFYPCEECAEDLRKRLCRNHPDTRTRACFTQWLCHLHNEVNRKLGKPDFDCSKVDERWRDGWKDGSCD
* marks the source's active call; other numbers are inactive results.

`C=CCc1cc(/C=C/c2nc(O)c([N+](=O)[O-])c(=O)[nH]2)cc(OC)c1O` gave Bfl-1 A1 inh 0, Efflux pump mplx 0, Mot1-301 SUMO 523*, AHR activator -1, VLA-4 inh -9 and ALR H2O2 inh 82*.
CCn1c(=O)c2cc(C(=O)NCCOC)sc2c2ccccc21 was read as Bfl-1 A1 inh 0, Efflux pump mplx 0, Mot1-301 SUMO 1, AHR activator 6, VLA-4 inh 4 and ALR H2O2 inh 0.
O=C1N(Cc2cccc(Cl)c2)C[C@@H]2C[C@@H](c3cccn3-c3nccs3)N3CCC[C@@]123 was read as Bfl-1 A1 inh 0, Efflux pump mplx 0, Mot1-301 SUMO 2, AHR activator 2, VLA-4 inh -4 and ALR H2O2 inh 1.
For Cc1nn(C)cc1C(=O)Nc1ccc2c(c1)OCCO2 the results were Bfl-1 A1 inh 0, Efflux pump mplx 0, Mot1-301 SUMO 2, AHR activator 47* and VLA-4 inh -1.
For Cc1c(Cl)c(C(=O)NNC(=S)Nc2ccccc2)nn1C the results were Bfl-1 A1 inh -2, Efflux pump mplx 0, Mot1-301 SUMO -4, AHR activator 22, VLA-4 inh -2 and ALR H2O2 inh 91*.
`Cn1c(CNc2ccccc2)nc2ccccc21` gave Bfl-1 A1 inh -1, Efflux pump mplx 0, Mot1-301 SUMO -1, AHR activator 65*, VLA-4 inh 26 and ALR H2O2 inh 53.
Screening Clc1ccc(CNc2ccccc2NCc2ccc(Cl)nc2)cn1 returned Bfl-1 A1 inh 0, Efflux pump mplx 0, Mot1-301 SUMO 42, AHR activator 25 and VLA-4 inh 9.
Screening O=C1C2C3C=CC(C4CC34)C2C(=O)N1Cc1ccco1 (stereo not given) returned Bfl-1 A1 inh 0, Efflux pump mplx 0, Mot1-301 SUMO -10, AHR activator -2, VLA-4 inh 24 and ALR H2O2 inh -2.
`COc1c2ccoc2c(OC[C@@H](O)C(C)(C)O)c2oc(=O)ccc12` gave Bfl-1 A1 inh 0, Efflux pump mplx 0, Mot1-301 SUMO 90, AHR activator 50*, VLA-4 inh 16 and ALR H2O2 inh -14.
For COc1ccc(/C=C2\Oc3cc(OCC(=O)N4CCC(C(=O)O)CC4)ccc3C2=O)c(OC)c1 the results were Bfl-1 A1 inh 0, Efflux pump mplx 0, Mot1-301 SUMO -1, AHR activator -1 and VLA-4 inh -1.
For Cc1ccc(CSc2nc3ccccc3c(=O)n2C)cc1 the results were Bfl-1 A1 inh 0, Efflux pump mplx 0, Mot1-301 SUMO -6, AHR activator 2, VLA-4 inh 10 and ALR H2O2 inh -2.
Screening CCCC(=O)NNc1c2ccccc2nc2ccccc12 returned Bfl-1 A1 inh 1, Efflux pump mplx -6, Mot1-301 SUMO 249, AHR activator -7, VLA-4 inh 11 and ALR H2O2 inh 99*.
For S=c1[nH]nc(Cc2sc(-c3ccccc3)nc2-c2ccccc2)o1 the results were Bfl-1 A1 inh 1, Efflux pump mplx 0, Mot1-301 SUMO -4, AHR activator 6, VLA-4 inh 5 and ALR H2O2 inh 98*.
For Cc1[nH]c2ccc(C(=O)N3CCCC3)cc2c1C the results were Bfl-1 A1 inh -1, Efflux pump mplx 0, Mot1-301 SUMO 33, AHR activator 4, VLA-4 inh 6 and ALR H2O2 inh 90*.
Screening COc1cc(NC(=O)c2cc3cccc(OC)c3o2)cc(C(=O)Nc2cccc(C(F)(F)F)c2)c1 returned Bfl-1 A1 inh 1, Efflux pump mplx 0, Mot1-301 SUMO -1, AHR activator 73*, VLA-4 inh 10 and ALR H2O2 inh -13.
For COC(=O)COc1cccc(NC(=O)C(c2ccccc2)c2ccccc2)c1 the results were Bfl-1 A1 inh 1, Efflux pump mplx 0, Mot1-301 SUMO -10, AHR activator -2 and VLA-4 inh 14.
Screening Nc1cc(OC(=O)c2c(F)cccc2Cl)nn1S(=O)(=O)c1ccccc1 returned Bfl-1 A1 inh 0, Efflux pump mplx 0, Mot1-301 SUMO 44, AHR activator 0 and VLA-4 inh 6.
`COc1ccc(-n2c(CNC(=O)c3cc(OC)c(OC)c(OC)c3)n[nH]c2=S)cc1` gave Bfl-1 A1 inh 1, Efflux pump mplx 0, Mot1-301 SUMO -12, AHR activator -2, VLA-4 inh 7 and ALR H2O2 inh 93*.
For O=C1NC(C(=O)O)=CC(c2ccc([N+](=O)[O-])cc2)N1 (stereo not given) the results were Bfl-1 A1 inh 1, Efflux pump mplx 0, Mot1-301 SUMO -4, AHR activator 1, VLA-4 inh 8 and ALR H2O2 inh 78*.
For O=C1c2ccccc2C(=O)N1Cc1cc(-c2ccc(Cl)cc2)no1 the results were Bfl-1 A1 inh 0, Efflux pump mplx 0, Mot1-301 SUMO -5, AHR activator 1, VLA-4 inh 8 and ALR H2O2 inh -3.
`COc1cc(C)c(S(=O)(=O)NCc2cccnc2)cc1C` gave Bfl-1 A1 inh 1, Efflux pump mplx 0, Mot1-301 SUMO -25, AHR activator 4, VLA-4 inh 1 and ALR H2O2 inh 2.
`S=C(Nc1ccccc1)N(CCN1CCOCC1)Cc1cccc(Cl)c1` gave Bfl-1 A1 inh 0, Efflux pump mplx 0, Mot1-301 SUMO 4, AHR activator 1 and VLA-4 inh 15.
Screening COc1ccc(CCC(=O)OCC(=O)Nc2c(C)nn(-c3ccccc3)c2C)cc1 returned Bfl-1 A1 inh inconclusive, Efflux pump mplx 0, Mot1-301 SUMO -2, AHR activator -2, VLA-4 inh 7 and ALR H2O2 inh -1.
Screening O=c1c2cnn(-c3ccccc3Cl)c2ncn1Cc1cccnc1 returned Bfl-1 A1 inh 2, Efflux pump mplx 0, Mot1-301 SUMO -17, AHR activator 0, VLA-4 inh 0 and ALR H2O2 inh 6.
`CN1CCN(CCCN2c3ccccc3Sc3ccc(Cl)cc32)CC1` gave Bfl-1 A1 inh 1, Efflux pump mplx 0, Mot1-301 SUMO 6, AHR activator 13, VLA-4 inh 42 and ALR H2O2 inh 99*.
Screening COc1ccc(-c2sc(Nc3ccc(F)c(F)c3F)nc2CCC(=O)NN)cc1 returned Bfl-1 A1 inh 0, Efflux pump mplx 0, Mot1-301 SUMO 13, AHR activator 22, VLA-4 inh 4 and ALR H2O2 inh -28.
COc1ccc(S(=O)(=O)Cc2ccc(C(=O)N3CCN(C(=O)c4ccco4)CC3)o2)cc1 was read as Bfl-1 A1 inh 0, Efflux pump mplx 0, Mot1-301 SUMO 8, AHR activator 0, VLA-4 inh 16 and ALR H2O2 inh -69.
